Source: ChEMBL document CHEMBL5606460, “ASAP - DENV-2 NS2B-NS3 protease fluorescence single point” (2024)
Screen size: about 2,000 compounds; about 110 (5.5%) showed an effect of 50% or more. What follows is part of a selection rich in strong results, with near analogues and random picks from the rest.

Target: Genome polyprotein (dengue virus type 2) (UniProt P29990)
[1] = Thailand/16681/1984, Concentration 25.0 uM, Number of replicates 1.0

Structure (SMILES): Cc1cc(CO)c2cccc(CC(=O)Nc3cc(O)[nH]n3)c2n1
- inhibition (Thailand/16681/1984, Concentration 49.95 uM, Number of replicates 2.0, Standard deviation 0.30186854167697036 %): 9.85%
- inhibition (Thailand/16681/1984, Concentration 99.9 uM, Number of replicates 2.0, Standard deviation 0.4943454438060974 %): 27.1%

Structure (SMILES): Cc1cc(CO)c2cccc(NC(=O)[C@@H](N)CC(N)=O)c2n1
- inhibition (Thailand/16681/1984, Concentration 49.95 uM, Number of replicates 2.0, Standard deviation 1.8295341709834483 %): -3.67%
- inhibition (Thailand/16681/1984, Concentration 99.9 uM, Number of replicates 2.0, Standard deviation 6.049352845396267 %): -1.2%

Structure (SMILES): Cc1cc(CO)c2cccc(NC(=O)[C@@H](N)CCN)c2n1
- inhibition (Thailand/16681/1984, Concentration 49.95 uM, Number of replicates 2.0, Standard deviation 3.3658560886244877 %): -1.14%
- inhibition (Thailand/16681/1984, Concentration 99.9 uM, Number of replicates 2.0, Standard deviation 3.0766976877592507 %): -5.81%

Structure (SMILES): Cc1cc(CO)c2cccc(Nc3cc(C)on3)c2n1
- inhibition (Thailand/16681/1984, Concentration 49.95 uM, Number of replicates 2.0, Standard deviation 1.3194982141200182 %): 1.66%
- inhibition (Thailand/16681/1984, Concentration 99.9 uM, Number of replicates 2.0, Standard deviation 1.2714193652686099 %): 2.71%

Structure (SMILES): Cc1cc(CO)c2cccc(NC(=O)CCN)c2n1
- inhibition (Thailand/16681/1984, Concentration 49.95 uM, Number of replicates 2.0, Standard deviation 0.675365146636023 %): 28.7%
- inhibition (Thailand/16681/1984, Concentration 99.9 uM, Number of replicates 2.0, Standard deviation 0.4014376052982588 %): 91.2%

Structure (SMILES): Cc1cc(CO)c2cccc(Cc3ccccc3NC(=O)[C@H](N)CCO)c2n1
- inhibition (Thailand/16681/1984, Concentration 49.95 uM, Number of replicates 2.0, Standard deviation 1.1804730410904682 %): -2.49%
- inhibition (Thailand/16681/1984, Concentration 99.9 uM, Number of replicates 2.0, Standard deviation 1.1029287785847963 %): -0.758%

Structure (SMILES): Cc1cc(CO)c2cccc(NC(=O)COc3cccc(CN)c3)c2n1
- inhibition (Thailand/16681/1984, Concentration 49.95 uM, Number of replicates 2.0, Standard deviation 1.546456211659181 %): 9.18%
- inhibition (Thailand/16681/1984, Concentration 99.9 uM, Number of replicates 2.0, Standard deviation 0.8863913825569767 %): 7.18%

Structure (SMILES): Cc1cc(CO)c2cccc(Nc3cc(O)[nH]n3)c2n1
- inhibition (Thailand/16681/1984, Concentration 49.95 uM, Number of replicates 2.0, Standard deviation 1.1262325758678584 %): 32.3%
- inhibition (Thailand/16681/1984, Concentration 99.9 uM, Number of replicates 2.0, Standard deviation 0.556697154318326 %): 51.5%

Structure (SMILES): Cc1cc(CO)c2cccc(Cc3ccccc3NC(=O)[C@@H](N)CC(N)=O)c2n1
- inhibition (Thailand/16681/1984, Concentration 49.95 uM, Number of replicates 2.0, Standard deviation 0.9388389208439332 %): 28.9%
- inhibition (Thailand/16681/1984, Concentration 99.9 uM, Number of replicates 2.0, Standard deviation 1.1783962129832455 %): 59.7%

Structure (SMILES): Cc1nc(Cl)c(NC(=O)C2CCN(c3ccc(C=O)cc3)CC2)c(Cl)n1
- inhibition [1]: 12.8%

Structure (SMILES): CC(C)(CO)NC(=O)c1cc(Cl)cc(NC(=O)Cn2cnccc2=O)c1
- inhibition (Thailand/16681/1984, Concentration 49.5 uM, Number of replicates 2.0, Standard deviation 0.3718016272993385 %): -3.9%
- inhibition (Thailand/16681/1984, Concentration 99.01 uM, Number of replicates 2.0, Standard deviation 1.0416819516575477 %): -5.97%
- inhibition (Thailand/16681/1984, Concentration 198.0 uM, Number of replicates 2.0, Standard deviation 1.29652000519297 %): -5.4%

Structure (SMILES): O=Cc1ccc(N2CCC(C(=O)N3CCN(C(=O)C(F)(F)F)CC3)CC2)cc1
- inhibition [1]: 8.59%

Structure (SMILES): Cc1n[nH]c(CC(=O)N2CCC[C@H](n3cnc(C(N)=O)n3)C2)n1
- inhibition (Thailand/16681/1984, Concentration 49.5 uM, Number of replicates 2.0, Standard deviation 0.8615620840433298 %): -1.22%
- inhibition (Thailand/16681/1984, Concentration 99.01 uM, Number of replicates 2.0, Standard deviation 0.2938998370290156 %): -1.99%
- inhibition (Thailand/16681/1984, Concentration 198.0 uM, Number of replicates 2.0, Standard deviation 1.103757347430939 %): -0.94%

Structure (SMILES): Cn1cc(NC(=O)c2ccccc2C(F)(F)F)c(-c2cnn(C)n2)n1
- inhibition (Thailand/16681/1984, Concentration 49.5 uM, Number of replicates 2.0, Standard deviation 0.32036291597833877 %): -2.97%
- inhibition (Thailand/16681/1984, Concentration 99.01 uM, Number of replicates 2.0, Standard deviation 1.175972600606475 %): -3.46%
- inhibition (Thailand/16681/1984, Concentration 198.0 uM, Number of replicates 2.0, Standard deviation 1.0582279614459547 %): -3.2%

Structure (SMILES): O=Cc1ccc(N2CCC(C(=O)Nc3ccc4scnc4c3)CC2)cc1
- inhibition [1]: 13%

Structure (SMILES): O[C@]1(C(F)(F)F)CC[C@H](CNCc2nnc3ccccn23)CC1
- inhibition (Thailand/16681/1984, Concentration 49.5 uM, Number of replicates 2.0, Standard deviation 2.244095461971029 %): 4.51%
- inhibition (Thailand/16681/1984, Concentration 99.01 uM, Number of replicates 2.0, Standard deviation 1.4092400656614155 %): 4.61%
- inhibition (Thailand/16681/1984, Concentration 198.0 uM, Number of replicates 2.0, Standard deviation 2.783814769891106 %): 1.75%

Structure (SMILES): CCc1nc([C@@H](C)NC(=O)c2ccc(O)c(NC(=O)c3ccncc3F)c2C)n[nH]1
- inhibition (Thailand/16681/1984, Concentration 49.5 uM, Number of replicates 2.0, Standard deviation 0.640305880758115 %): -3.94%
- inhibition (Thailand/16681/1984, Concentration 99.01 uM, Number of replicates 2.0, Standard deviation 0.7647439452243474 %): -3.61%
- inhibition (Thailand/16681/1984, Concentration 198.0 uM, Number of replicates 2.0, Standard deviation 1.5490355987880475 %): -3.27%

Structure (SMILES): Cc1cn2nnc(C(=O)N[C@H]3CCCCn4c3n[nH]c4=O)c2c(=O)[nH]1
- inhibition (Thailand/16681/1984, Concentration 49.5 uM, Number of replicates 2.0, Standard deviation 0.2359641679366373 %): -0.501%
- inhibition (Thailand/16681/1984, Concentration 99.01 uM, Number of replicates 2.0, Standard deviation 0.10523355791430405 %): -0.563%
- inhibition (Thailand/16681/1984, Concentration 198.0 uM, Number of replicates 2.0, Standard deviation 0.06258385535382655 %): -1.4%

Structure (SMILES): O=Cc1ccc(N2CCC(C(=O)Nc3nnc(C(F)(F)F)s3)CC2)cc1
- inhibition [1]: 12.7%
